Sampled rows, rich in hits. Any-hit rate of the full collection: about 21%.
NS1 inh – inhibitors of influenza NS1 protein function | Potency, µM (titrated, usually from 46.1 µM) | 270,000 tested, 0.4% active | AID 2326; calls by dose curve; also: actives are rising curves; nearly all actives have a fitted effect of over 50% in size
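OD600 was taken as the measure of yeast growth restored by compound in an NS1-expressing S. cerevisiae strain. Cells had been washed out of glucose medium and diluted 1:100 into galactose -URA medium, pH 6.0.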
Pf growth 48h – inhibits P. falciparum growth in the first generation, 48 h; P. falciparum luciferase growth in erythrocytes, 48 h; Potency, µM (titrated, usually from 28.7 µM), most hits filed as inhibitors; 310,000 tested, 5.9% active; AID 504832
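Luciferase-expressing P. falciparum in infected erythrocytes (2% hematocrit, 0.1% parasitemia final) in RPMI 1640/0.5% Albumax were exposed to compound for 48 hours at 37 C, 5% CO2; growth read as luminescence.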
Pf growth 96h – P. falciparum growth inhibition at 96 hour, primary screen for plastid delayed-death inhibitors; P. falciparum luciferase reporter growth, 96 h; 320,000 tested, 6.9% active; Potency, µM (series often up to 28.7 µM), hits mostly inhibitors; AID 504834
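Readout is luminescence from an integrated firefly luciferase in P. falciparum. Red cells, 2% hematocrit and 0.05% parasitemia final, were cultured with compound through two parasite generations (96 hours) at 37 C, 5% CO2.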
Sm TGR inh – S. mansoni TGR enzyme inhibition. Potency, µM (titrated, usually from 114 µM), most hits filed as inhibitors. purified TGR, DTNB reduction, TNB absorbance 405 nm. 360,000 tested, 3% active; also: nearly all actives have a fitted effect of over 60% in size
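Kinetic colorimetric format: TGR-catalysed, NADPH-driven DTNB reduction monitored via TNB absorbance. Enzyme dispensed at 20 nM; compound exposure 15 min at room temperature before reaction start.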
CHX counter – counter-screen hit for Shiga toxin inhibitors, cycloheximide; max response, %; 300,000 tested, 12% active; cell reporter, cycloheximide protein synthesis inhibition counterscreen; in the data active = max response mostly above about 13%, no sharp cut-off; inactive = mostly below about 14%; also: read at 38.3 µM for the half of the compounds with a filed dose
Shiga inhibitor – inhibitors of Shiga toxin in Vero cells | inhibition, % at 38.7 µM | 290,000 tested, 9.2% active | Vero cells, Shiga toxin protein synthesis inhibition reporter; in the data active = inhibition mostly above about 28%, no sharp cut-off; inactive = mostly below about 43%
Hits are given with their value; . = inactive; ? = inconclusive; / = no result given; [ ] = another dose, or the depositor's remark. Unless noted, calls follow the shape of the dose curve; as a rule, active = well fitted curve in the direction sought with a large enough effect; inconclusive = small, poorly fitted or top-dose-only effect, or another doubt; inactive = no such curve, though single readings can be large; an effect the other way counts as inactive or inconclusive.

SMILES	NS1 inh	Pf growth 48h	Pf growth 96h	Sm TGR inh	CHX counter	Shiga inhibitor
CSc1ncccc1-c1nc2ccccc2[nH]1	.	/	.	.	28	.
O=c1cc(-c2ccc(O)cc2)oc2ccc(O)cc12	/	.	.	.	55	54
O=C(NN=C1CCC(c2ccccc2)CC1)c1ccccc1-n1cccc1 (stereo unspecified)	.	.	.	.	.	.
Cc1cccc(NC(=O)C2CCN(S(=O)(=O)c3c(C)[nH]c(=O)[nH]c3=O)CC2)c1	.	.	13.1µM	.	.	.
COc1ccc(-c2cn(CCc3c[nH]c4ccccc34)nn2)cc1	.	.	9.3µM	.	7.4	.
CC(C)CCNC(=O)c1ccc(NC(=O)N2CCCCc3ccccc32)cc1	/	/	/	.	/	/
CCN(CC)S(=O)(=O)c1cccc(NC2=NCCCCC2)c1	.	.	.	.	.	.
COc1ccc(C(=O)N2CCN(S(=O)(=O)c3ccc(C)cc3C)CC2)cc1OC	.	.	.	.	.	.
Cc1ccc2[nH]c(C)c(CC(=O)O)c2c1	.	?	/	?	.	.
Cc1cc(/C=C(\C#N)c2nc3ccccc3[nH]2)c(C)n1C	.	.	.	.	23	67
Cc1ccc(NC(=O)CCn2cccc2)cc1C	.	/	.	?	.	.
CCOc1ccc(C(=O)Oc2c(Sc3ccccc3)c(C)nn2C(C)(C)C)cc1OCC	/	/	/	.	/	/
O=C(O)CCCCCNC(=O)CSc1nnc(-c2ccco2)n1-c1ccccc1	.	.	.	.	.	.
Cc1cc2nc3c(nc2cc1C)C(O)=C3O	.	.	.	14µM	.	.
CCOC(=O)c1c(S(=O)(=O)NCC(=O)Nc2cc(C)ccc2C)c(C)n(C)c1C	.	.	.	.	.	.
N#CC12COC3(CCCCC3C1(C#N)C#N)OC2=N (stereo unspecified)	.	.	.	18µM	.	.
CC(C)(C)c1ccc(O)c(N=Cc2cc3c(cc2[N+](=O)[O-])OCO3)c1	?	?	.	.	.	/
CCC(C)(C)n1nnnc1C(c1ccc(OC)c(OC)c1)N1CCN(c2ccc(OC)cc2)CC1 (stereo unspecified)	.	/	.	.	.	.
O=C(NC1CC2CCCC(C1)N2S(=O)(=O)c1ccccc1)c1ccco1 (stereo unspecified)	.	?	.	?	.	.
Cc1ccc(Cn2ccnc2SCC(=O)Nc2ccc3c(c2)OCCO3)cc1	/	/	/	.	/	/
Cc1ccc(S(=O)(=O)Nc2ccc(N3CCOCC3)cc2)cc1C	.	.	.	.	.	.
Cc1cccc(-c2noc(-c3ccc(NCC4CCCO4)c([N+](=O)[O-])c3)n2)c1 (stereo unspecified)	/	/	/	.	/	/
COc1ccc(C(=O)N2CCN(C)C(=O)[C@@H]2C)cc1OC1CCN(C(C)=O)CC1	.	.	.	.	.	.
COc1ccccc1NC(=O)NS(=O)(=O)c1ccc(C)cc1	.	.	/	.	.	.
COc1ccc(Nc2nc(-c3cccs3)cs2)c(OC)c1	.	/	.	.	46	106
SMILES	NS1 inh	Pf growth 48h	Pf growth 96h	Sm TGR inh	CHX counter	Shiga inhibitor
Cc1onc(C(=O)Nc2sc3c(c2C#N)CCCC3)c1[N+](=O)[O-]	/	.	.	.	33	82
CCN(CC)CCC(c1ccc(OC)cc1)c1c(OC)cc(OC)c2c(C)cc(=O)oc12 (stereo unspecified)	/	/	/	/	53	124
Cc1ccc(-c2noc(C3CCCN(C(=O)c4c(F)cccc4F)C3)n2)cc1 (stereo unspecified)	.	.	/	.	.	.
S=c1[nH]cnc2sc(-c3ccccc3)cc12	/	.	.	.	31.0	76.6
Oc1ccc(-c2cccc(-c3ccc(O)cc3)n2)cc1	.	.	.	.	38.9	67.2
COC(=O)NNC(=O)C12CC3CC(CC(C3)C1)C2	.	.	4.1µM	.	.	.
Cc1ccnc(Nc2nc(-c3ccc(F)cc3)cs2)c1	.	.	?	.	50	100
Cc1c(C)c2c(OCC(=O)NCC(O)c3ccccc3)cc3c(c2oc1=O)CCC(C)(C)O3 (stereo unspecified)	.	?	4.7µM	.	.	.
CCOC(=O)c1c(C)[nH]c(N=Nc2cccc(OC)c2)c1C	/	.	.	.	57.9	154.4
Cc1nn(-c2ccccc2)c(C)c1/C=N/NC(=O)CSc1nnc(SCc2ccc(Cl)cc2)s1	.	.	?	.	40.8	.
C=C1c2ccccc2O[C@H](C(=O)OCC)C1OC (mixture of isomers)	/	/	/	/	.	.
NNC(=O)c1c(O)c2cccc3c2n(c1=O)CCC3	.	.	.	31.6µM	.	.
Nc1nnc(N2CCc3ccccc32)s1	.	.	?	.	27	57
COc1ccccc1/C=C/C(=O)c1ccc(NC(C)=O)cc1	.	.	.	.	21.3	.
Cc1oc2ccc(O)cc2c1C(=O)c1ccc(Cl)cc1	.	/	.	.	17	.
COc1ccccc1NC(=O)c1cc(-c2cc(OC)c(OC)c(OC)c2)nc2ccccc12	.	4.7µM	?	.	.	.
O=c1cc(-c2c(F)c(F)c(F)c(F)c2F)oc2ccccc12	.	/	.	.	.	.
Cc1ccc(C(=O)c2oc3ccccc3c2NC(=O)COc2ccc(Cl)c(C)c2)cc1	/	/	/	.	/	/
Cc1c(Cl)cccc1NC(=O)C(CCS(C)(=O)=O)N1Cc2ccccc2C1=O (stereo unspecified)	/	/	/	.	/	/
CN(C)c1ccc(N2C(=NC(=O)CCc3ccccc3)SC3CS(=O)(=O)CC32)cc1 (stereo unspecified)	.	?	12µM	.	19	.
Cc1ccccc1CCN(C(=O)CN1C(=O)c2ccccc2S1(=O)=O)C(C(=O)NCC1CCCO1)c1ccncc1 (stereo unspecified)	.	.	?	.	.	.
COc1cccc(CSc2nc3n(n2)C(c2cccc(F)c2)C(C(=O)Nc2ccccc2C)=C(C)N3)c1 (stereo unspecified)	/	/	/	.	/	/
O=C(NCC(c1ccco1)S(=O)(=O)c1cccs1)c1ccccc1 (stereo unspecified)	/	/	/	0.316µM	/	/
Cc1ccc2nc3c(cc(C(=O)NCc4ccco4)c(=N)n3Cc3ccco3)c(=O)n2c1	.	1.7µM	.	.	.	.
